Experimental data published in PubChem BioAssay AID1159580 (chemical genetic matrix, 2015).
Among all 5,500 compounds or so, about 2,000 (36%) were called active. Inconclusive results (about 18%) are left out. Cut-off read from the data, not from the text of the source: active = normalized growth mostly below about 0.91 (no sharp cut-off); inconclusive = no clear call, values can overlap the other calls; inactive = mostly above about 0.92. This is one part of the list.

Assay: chemical genetic growth profiling, strain panel (AID 1159580);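 note: tested at 20 µM; growth read once vehicle control cultures reached saturation at 30 °C; 1 = growth at the plate median or of vehicle wells; lower values mean less growth of the strain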
Details: S. cerevisiae deletion strains, growth OD

Measured: normalized growth

C[N+]1(C)C2CC(OC(=O)[C@H](CO)c3ccccc3)CC1C1OC12 (stereo partly specified)
inactive: locus YAL040C, strain CLN3, active compounds read low 0.999 | locus YCL061C, strain MRC1 (second series), active compounds read low 1 | locus YDR363W, strain ESC2, active compounds read low 0.998 | locus YER002W, strain NOP16, active compounds read low 0.981 | locus YMR263W, strain SAP30, active compounds read low 0.998 | locus YMR307W, strain GAS1, active compounds read low 0.946 | locus YNL153C, strain GIM3, active compounds read low 0.99 | locus YNL175C, strain NOP13, active compounds read low 0.996 | locus YNL197C, strain WHI3, active compounds read low 0.988 | locus YNL224C, strain SQS1, active compounds read low 0.994 | locus YOR083W, strain WHI5 (second series), active compounds read low 0.991
